Test results taken from the supplement of paper PMC13392028.
The full ranking holds about 4,100 sequences; the median of “RBNS R-value (6-mer enrichment in protein-bound RNA vs input library)” is about 0.96, and the highest 2% start at about 2.4. Many of the other results were omitted from the sample, so the highest values are more common in it than they were.

Tested on: PyIESI-1 RRM domain (Plasmodium yoelii PY17X_0911200 aa 795-956, GST fusion)
Test: RBNS R-value (6-mer enrichment in protein-bound RNA vs input library) (ratio); higher = stronger binding preference; the methods of the paper give 50 / 100 / 500 nM protein instead
Description: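 RNA Bind-n-Seq: recombinant GST-tagged IESI-1 RRM domain was incubated at room temperature with a random 40-nt in vitro transcribed RNA library at 250, 500 or 1000 nM protein. Bound RNA was pulled down on glutathione beads and sequenced. R-value is the enrichment of each 6-mer in the bound RNA relative to the input library. Each 6-mer sits inside the random 40-mer context, not as an isolated oligo. Values are replicate 1 only.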

Row | Sequence | RBNS R-value (protein concentration: 250 nM) | RBNS R-value (protein concentration: 500 nM) | RBNS R-value (protein concentration: 1000 nM)
1 | UGGCCA | 1.26 | 1.22 | 1.24
2 | UCAGAC | 0.883 | 0.894 | 0.893
3 | GACGAG | 1.19 | 1.18 | 1.13
4 | CAAGGC | 0.956 | 0.935 | 0.949
5 | GAGGAC | 1.09 | 1.06 | 1.02
6 | UGCCUC | 1.11 | 1.13 | 1.19
7 | AGAUGG | 1.49 | 1.46 | 1.49
8 | AAUGAA | 1.03 | 1.02 | 1.02
9 | AAUGAU | 5.76 | 5.22 | 5.56
10 | AACCAG | 0.915 | 0.9 | 0.923
11 | GGUGAC | 1.01 | 1.04 | 0.983
12 | AAUGGG | 1.06 | 1.06 | 1.03
13 | UUUUGC | 1.25 | 1.28 | 1.3
14 | GGAUGC | 1.08 | 1.04 | 1.08
15 | UAUGAA | 0.826 | 0.838 | 0.811
16 | CGGGUA | 0.923 | 0.929 | 0.9
17 | CGUUUG | 1.1 | 1.09 | 1.08
18 | GGAUGA | 1.75 | 1.71 | 1.69
19 | GAUGCU | 2.48 | 2.42 | 2.51
20 | AAACAA | 0.781 | 0.765 | 0.773
21 | CCAAAA | 1.14 | 1.1 | 1.11
22 | AGUCAG | 0.665 | 0.689 | 0.664
23 | GAUUAC | 2.72 | 2.65 | 2.82
24 | GUGGCC | 0.987 | 0.981 | 0.976
25 | GCUGAG | 1.21 | 1.18 | 1.15
26 | UGAUGC | 6.04 | 5.5 | 5.71

Row | Sequence | RBNS R-value (protein concentration: 250 nM) | RBNS R-value (protein concentration: 500 nM) | RBNS R-value (protein concentration: 1000 nM)
27 | UUGAUG | 7.94 | 6.95 | 6.96
28 | GAUGGG | 2.54 | 2.43 | 2.36
29 | CAUGGC | 1.06 | 1.08 | 1.1
30 | UCUCAA | 0.805 | 0.835 | 0.84
31 | UUUGUU | 0.893 | 0.907 | 0.907
32 | ACGAUC | 0.998 | 1 | 1.05
33 | AUUCGG | 1.21 | 1.23 | 1.22
34 | AGAUAU | 0.962 | 0.983 | 1
35 | AACAUA | 0.429 | 0.465 | 0.417
36 | UUCGAU | 1.93 | 1.95 | 2.08
37 | GAGGCA | 1.07 | 1.06 | 1.04
38 | CAUUGA | 2.25 | 2.16 | 2.24
39 | AUGGGA | 1.34 | 1.34 | 1.29
40 | CAUUUU | 0.849 | 0.886 | 0.903
41 | CGAUAC | 1.26 | 1.34 | 1.39
42 | AUGAAU | 1.41 | 1.35 | 1.36
43 | AUAUGA | 1.78 | 1.74 | 1.84
44 | UUCUGC | 1.19 | 1.21 | 1.22
45 | CAUUCC | 0.948 | 0.975 | 0.997
46 | CAGAUG | 1.85 | 1.83 | 1.93
47 | GUAAAA | 0.762 | 0.753 | 0.701
48 | AAUGGU | 0.878 | 0.894 | 0.881
49 | CGUGAG | 0.911 | 0.913 | 0.868
50 | CAUGUG | 1.02 | 1.04 | 1.03
51 | UGAUGG | 5.96 | 5.24 | 5.21
52 | AGGAUU | 1.06 | 1.04 | 0.995

Row | Sequence | RBNS R-value (protein concentration: 250 nM) | RBNS R-value (protein concentration: 500 nM) | RBNS R-value (protein concentration: 1000 nM)
53 | UUAUGA | 1.76 | 1.72 | 1.81
54 | CAGUUC | 0.829 | 0.84 | 0.843
55 | UCGAUC | 1.05 | 1.07 | 1.11
56 | UCGAUG | 2.22 | 2.24 | 2.37
57 | CACCUG | 1.72 | 1.67 | 1.73
58 | GAUAUG | 2.3 | 2.32 | 2.43
59 | UAUUCA | 0.554 | 0.565 | 0.571
60 | AUUCGC | 1.47 | 1.43 | 1.46
61 | GUGAUU | 4.55 | 4.24 | 4.44
62 | CAUGAU | 5.84 | 5.36 | 5.72
63 | CCUAGC | 0.86 | 0.888 | 0.886
64 | CUAAGC | 0.741 | 0.738 | 0.733
65 | GUGAGA | 1.03 | 1.06 | 0.984
66 | UCGAUA | 1.17 | 1.23 | 1.29
67 | CCGAUU | 2.3 | 2.23 | 2.34
68 | CAUUAC | 0.471 | 0.51 | 0.491
69 | AGUGAA | 0.884 | 0.89 | 0.844
70 | AGAUUA | 1.09 | 1.16 | 1.25
71 | CAAUGA | 2.27 | 2.18 | 2.28
72 | GAAUGC | 1.17 | 1.18 | 1.17
73 | AAAUGC | 0.942 | 0.952 | 0.985
74 | CGCUUA | 0.602 | 0.629 | 0.617
75 | CGAACC | 1.09 | 1.06 | 1.06
76 | GAUGCA | 2.66 | 2.5 | 2.68
77 | CGAUCC | 1.19 | 1.22 | 1.26
78 | GCUGAU | 3.92 | 3.7 | 3.79

Row | Sequence | RBNS R-value (protein concentration: 250 nM) | RBNS R-value (protein concentration: 500 nM) | RBNS R-value (protein concentration: 1000 nM)
79 | CGCAAG | 0.91 | 0.907 | 0.917
80 | AGAUCU | 0.946 | 0.924 | 0.93
81 | CUGCAU | 0.892 | 0.929 | 0.917
82 | AAUCAC | 0.701 | 0.714 | 0.718
83 | GAAUGU | 0.999 | 1 | 0.972
84 | UGAUUG | 5.45 | 4.95 | 4.94
85 | UGAUAG | 4.53 | 4.33 | 4.55
86 | UGGAUU | 1.02 | 1.04 | 1.01
87 | AGAUGA | 2.69 | 2.61 | 2.72
88 | GAUAUU | 1.57 | 1.65 | 1.77
89 | AGGAUA | 0.874 | 0.876 | 0.848
90 | CAGAUU | 1.53 | 1.52 | 1.61
91 | AGAUGU | 1.45 | 1.47 | 1.54
92 | GGAGCG | 1.01 | 1.01 | 0.994
93 | CGAUGC | 2.07 | 2.1 | 2.31
94 | UGAUAU | 3.72 | 3.77 | 4.19
95 | CUUGAA | 1.18 | 1.17 | 1.15
96 | UCCAGU | 0.838 | 0.85 | 0.831
97 | AAGGCU | 0.979 | 0.991 | 0.95
98 | CCGGUC | 0.872 | 0.923 | 0.916
99 | UCUUCC | 0.978 | 1.01 | 1.03
100 | GAUUAG | 2.44 | 2.41 | 2.5
101 | GUUUGG | 0.834 | 0.866 | 0.813
102 | CUGCCA | 1.03 | 1.05 | 1.07
103 | GAACCU | 1.11 | 1.1 | 1.07
104 | GAUUAA | 2.47 | 2.37 | 2.56

Row | Sequence | RBNS R-value (protein concentration: 250 nM) | RBNS R-value (protein concentration: 500 nM) | RBNS R-value (protein concentration: 1000 nM)
105 | ACCGCG | 1.03 | 1.03 | 1.04
106 | CCGAUG | 2.44 | 2.4 | 2.5
107 | ACUCUC | 0.893 | 0.906 | 0.906
108 | GGGGGA | 1.03 | 1.05 | 1.01
109 | GUGUUC | 0.821 | 0.855 | 0.82
110 | GAUGCG | 2.54 | 2.45 | 2.52
111 | ACAUUG | 1.19 | 1.17 | 1.2
112 | CAUUUC | 0.888 | 0.94 | 1
113 | AAAGCA | 0.883 | 0.885 | 0.861
114 | GCGAUC | 1.09 | 1.12 | 1.13
115 | GAUACC | 1.83 | 1.85 | 1.99
116 | AGAUAG | 1.08 | 1.1 | 1.11
117 | CUUGAU | 4.89 | 4.7 | 4.93
118 | UUGUUA | 0.717 | 0.765 | 0.738
119 | UAUGAU | 4.89 | 4.59 | 4.9
120 | AUCUAA | 0.647 | 0.67 | 0.637
121 | UCGCGU | 0.843 | 0.85 | 0.835
122 | UGAUUC | 6.24 | 5.67 | 5.91
123 | CAUGAA | 0.887 | 0.913 | 0.901
124 | UUUGAC | 1.48 | 1.47 | 1.5
125 | GCCAGU | 0.86 | 0.901 | 0.892
126 | GAUGCC | 2.7 | 2.6 | 2.86
